According to PubChem BioAssay (NCATS):
Records with an inconclusive call do not appear. Activity calls are given as the source filed them. Calls follow the shape of the dose curve; as a rule, active = well fitted curve in the direction sought with a large enough effect; inconclusive = small, poorly fitted or top-dose-only effect, or another doubt; inactive = no such curve, though single readings can be large; an effect the other way counts as inactive or inconclusive.

Columns and labels:
[1] = qHTS assay for measurement of the activity of small molecule inhibitors on Zika virus induced Caspase-3 activity in human iPSC derived neural progenitor cells (hNPCs) (AID 1224857); also: % of control where 0% means no effect; nearly all actives have a fitted effect of over 65% in size
Outline: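 After overnight (16–20 h) culture at 350 cells/well, hNPCs get compound, then ZIKV 2 FFU/cell one hour later. Six hours on, Caspase-Glo 3/7 is added and luminescence measured.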

[2] = qHTS assay for measurement of the activity of small molecule inhibitors on Zika virus induced Caspase-3 activity in human astrocytoma cells (AID 1224859);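 also: plate controls were ZIKV-infected untreated cells for no effect and uninfected cells for full effect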
Outline: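 Inhibition of Zika-induced caspase-3/7 activity: SNB-19 cells, 1 h compound pretreatment, ZIKV 2 FFU/cell for 6 h at 37 C, Caspase-Glo luminescence read-out.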

[3] = qHTS assay to identify small molecule inhibitors of chordoma cells - UCH-1 (AID 1259355); also: % is scaled to controls: 0 for no effect and ±100 for the full control effect; nearly all actives have a fitted effect of over 55% in size
Outline: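 A 48hr growth-inhibition format: each drug tested at 15 concentrations together with added auranofin, camptothecin, doxorubicin, rubitecan and topotecan, with cell viability quantified as CellTiter-Glo luminescence.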

[4] = qHTS assay to identify small molecule inhibitors of chordoma cells - UCH-2 (AID 1259356); also: series mostly up to about 46 µM; % is scaled to controls: 0 for no effect and ±100 for the full control effect
[5] = P-glycoprotein substrates identified in KB-8-5-11 adenocarcinoma cell line, qHTS therapeutic library screen (AID 1346987); settings: outcome: dose series up to 44.5 µM; also: series mostly up to about 44 µM; % is scaled to controls: 0 for no effect and ±100 for the full control effect; nearly all actives have a fitted effect of over 65% in size
Outline: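 Human cervical adenocarcinoma KB-8-5-11 cells, selected in colchicine to over-express P-gp and assayed without it, were exposed for 72 h to titrated compounds. An ATP-based luminescent viability signal gave AC50.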

[6] = NS1 protein of Zika virus - qHTS assay to identify small molecule inhibitors in human HEK 293 cells (AID 1347053);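 also: series mostly up to about 46 µM; plate controls were infected untreated cells for no effect and uninfected cells for full effect; nearly all actives have a fitted effect of over 55% in size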
Outline: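 TR-FRET signal from two anti-ZIKV NS1 antibodies quantified NS1 in HEK 293 cells 24 h after MR766 infection at MOI = 0.5; compounds were added 1 h before virus. Uninfected cells and infected cells defined the NS1 normalization range.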

[7] = qHTS of pediatric cancer cell lines to identify multiple opportunities for drug repurposing: Primary screen for TC32 cells (AID 1347089); also: % is scaled to controls: 0 for no effect and ±100 for the full control effect; nearly all actives have a fitted effect of over 60% in size
Outline: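 qHTS, TC32, 48 h drug treatment, CellTiter-Glo luminescence as a proxy for metabolically active cells; primary top concentration 46 µM (MIPE 11-pt, NPC 8-pt); confirmatory 11-pt.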

[8] = qHTS of pediatric cancer cell lines to identify multiple opportunities for drug repurposing: Primary screen for DAOY cells (AID 1347090);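 also: series mostly up to about 46 µM; plate controls were DMSO for no effect and bortezomib for full effect; nearly all actives have a fitted effect of over 55% in size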
Outline: (§1)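 Eight- or eleven-point concentration series, 48 h treatment at 37 degrees C in growth media; readout CellTiter-Glo luminescence. Potency and efficacy were taken from the concentration-response curves.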

[9] = qHTS of pediatric cancer cell lines to identify multiple opportunities for drug repurposing: Primary screen for SJ-GBM2 cells (AID 1347091);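 also: plate controls were DMSO neutral control for no effect and bortezomib for full effect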
Outline: as §1

[10] = qHTS of pediatric cancer cell lines to identify multiple opportunities for drug repurposing: Primary screen for A673 cells (AID 1347092); also: % is scaled to controls: 0 for no effect and ±100 for the full control effect; nearly all actives have a fitted effect of over 45% in size
Outline: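 Luminescence from CellTiter-Glo, taken after 15 min at room temperature, served as the proxy for metabolically active cells following 48 h treatment. Both potency and efficacy were taken from curves fitted to the titration data.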

[11] = qHTS of pediatric cancer cell lines to identify multiple opportunities for drug repurposing: Primary screen for SK-N-MC cells (AID 1347093);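 also: series mostly up to about 46 µM; plate controls were DMSO neutral control for no effect and bortezomib for full effect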
Outline: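 Metabolically active cells were quantified by ATP-dependent luminescence (CellTiter-Glo, 15 min at room temperature) following 48 h treatment. Cells had been plated at 500-1,000 per well and settled for 5 h beforehand.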

[12] = qHTS of pediatric cancer cell lines to identify multiple opportunities for drug repurposing: Primary screen for BT-37 cells (AID 1347094);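 also: series mostly up to about 57 µM; plate controls were DMSO for no effect and bortezomib for full effect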
Outline: (§2)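 Readout: CellTiter-Glo luminescence, 48 h treatment. Controls DMSO (neutral) and bortezomib 2.3 µM final (positive). Potency and efficacy taken from primary-screen concentration-response curves.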

[13] = qHTS of pediatric cancer cell lines to identify multiple opportunities for drug repurposing: Primary screen for NB-EBc1 cells (AID 1347095);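 also: plate controls were DMSO neutral control for no effect and bortezomib for full effect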
Outline: as §2

[14] = qHTS of pediatric cancer cell lines to identify multiple opportunities for drug repurposing: Primary screen for U-2 OS cells (AID 1347096);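 also: plate controls were DMSO wells for no effect and bortezomib positive control wells for full effect; nearly all actives have a fitted effect of over 50% in size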
Outline: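 Cells (500-1,000/well) in growth media were settled 5 h at 37 degrees C, then given compounds for 48 h. Viability was read as CellTiter-Glo luminescence. Primary runs used MIPE at 11 points (0.78 nM-46 µM) and NPC at 8 points (0.59 nM-46 µM); follow-ups used 11 points.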

[15] = qHTS of pediatric cancer cell lines to identify multiple opportunities for drug repurposing: Primary screen for Saos-2 cells (AID 1347097); also: % is scaled to controls: 0 for no effect and ±100 for the full control effect; nearly all actives have a fitted effect of over 40% in size
Outline: as §2

[16] = qHTS of pediatric cancer cell lines to identify multiple opportunities for drug repurposing: Primary screen for SK-N-SH cells (AID 1347098); also: % is scaled to controls: 0 for no effect and ±100 for the full control effect; nearly all actives have a fitted effect of over 65% in size
Outline: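 Cells (500-1,000/well) rested 5 h, then received compounds for 48 h; metabolically active cells were measured by CellTiter-Glo luminescence. Final concentrations spanned up to 46 µM (MIPE, 11-point) or 0.59 nM-46 µM (NPC, 8-point) in primary screens, 11-point in follow-ups.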

CC(=O)Nc1ccc(OCCOCCOc2ccc(NC(C)=O)cc2)cc1
inactive: outcome [1] | outcome [2] | outcome [3] | outcome [4] | outcome [5] | outcome [6] | outcome [7] | outcome [8] | outcome [9] | outcome [10] | Potency [11] | outcome [12] | outcome [13] | outcome [14] | outcome [15] | outcome [16]

O=C(NCN1CCOCC1)c1cnccn1
inactive: outcome [1] | outcome [2] | outcome [3] | outcome [4] | outcome [5] | outcome [6] | outcome [7] | outcome [8] | outcome [9] | outcome [10] | Potency [11] | outcome [12] | outcome [13] | outcome [14] | outcome [15] | outcome [16]

COc1cc(C(=O)NCCCCCC(=O)O)cc(OC)c1OC
inactive: outcome [1] | outcome [2] | outcome [3] | outcome [4] | outcome [5] | outcome [6] | outcome [7] | outcome [8] | outcome [9] | outcome [10] | Potency [11] | outcome [12] | outcome [13] | outcome [14] | outcome [15] | outcome [16]

O=C1C(c2[nH]c3ccccc3c2O)=Nc2ccccc21
inactive: outcome [1] | outcome [2] | outcome [3] | outcome [4] | outcome [5] | outcome [6] | outcome [7] | outcome [8] | outcome [9] | outcome [10] | Potency [11] | outcome [12] | outcome [13] | outcome [14] | outcome [15]

CO[C@@]1(NC(=O)C(C(=O)O)c2ccc(O)cc2)C(=O)N2C(C(=O)O)=C(CSc3nnnn3C)CO[C@@H]21 (stereo not given in full)
inactive: outcome [1] | outcome [2] | outcome [3] | outcome [4] | outcome [5] | outcome [6] | outcome [7] | outcome [8] | outcome [9] | outcome [10] | Potency [11] | outcome [12] | outcome [13] | outcome [14] | outcome [15] | outcome [16]

CC1CC(OC(=O)c2ccccc2O)CC(C)(C)C1 (stereo not given)
inactive: outcome [1] | outcome [2] | outcome [3] | outcome [4] | outcome [5] | outcome [6] | outcome [7] | outcome [8] | outcome [9] | outcome [10] | Potency [11] | outcome [12] | outcome [13] | outcome [14] | outcome [15]

COC(=O)N/N=C/c1c[n+]([O-])c2ccccc2[n+]1[O-]
inactive: outcome [1] | outcome [2] | outcome [3] | outcome [4] | outcome [5] | outcome [6] | outcome [7] | outcome [8] | outcome [9] | outcome [10] | Potency [11] | outcome [12] | outcome [13] | outcome [14] | outcome [15]

CC(=O)Nc1cccc(O)c1
inactive: outcome [1] | outcome [2] | outcome [3] | outcome [4] | outcome [5] | outcome [6] | outcome [7] | outcome [8] | outcome [9] | outcome [10] | Potency [11] | outcome [12] | outcome [13] | outcome [14]

CC(C)c1cc2c(cc1S(=O)(=O)O)[C@@]1(C)CCC[C@@](C)(C(=O)O)[C@@H]1CC2
inactive: outcome [1] | outcome [2] | outcome [3] | outcome [4] | outcome [5] | outcome [6] | outcome [7] | outcome [8] | outcome [9] | outcome [10] | Potency [11] | outcome [12] | outcome [13] | outcome [14] | outcome [15]

NC(=O)NS(=O)(=O)c1ccc(N)cc1
inactive: outcome [1] | outcome [2] | outcome [3] | outcome [4] | outcome [5] | outcome [6] | outcome [7] | outcome [8] | outcome [9] | outcome [10] | Potency [11] | outcome [12] | outcome [13] | outcome [14] | outcome [15]

CCN(CC)CCc1nc(-c2ccccc2)no1
inactive: outcome [1] | outcome [2] | outcome [3] | outcome [4] | outcome [5] | outcome [6] | outcome [7] | outcome [8] | outcome [9] | outcome [10] | Potency [11] | outcome [12] | outcome [13] | outcome [14] | outcome [15] | outcome [16]

O=C(O)CNC(=O)c1ccccc1I
inactive: outcome [1] | outcome [2] | outcome [3] | outcome [4] | outcome [5] | outcome [6] | outcome [7] | outcome [8] | outcome [9] | outcome [10] | Potency [11] | outcome [12] | outcome [13] | outcome [14] | outcome [15] | outcome [16]

CC(=O)OC[C@H]1O[C@@](COC(C)=O)(O[C@H]2O[C@H](COC(C)=O)[C@@H](OC(C)=O)[C@H](OC(C)=O)[C@H]2OC(C)=O)[C@@H](OC(C)=O)[C@@H]1OC(C)=O
inactive: outcome [1] | outcome [2] | outcome [3] | outcome [4] | outcome [5] | outcome [6] | outcome [7] | outcome [8] | outcome [9] | outcome [10] | Potency [11] | outcome [12] | outcome [13] | outcome [14] | outcome [15]

CC(=O)Oc1cccc(O)c1
inactive: outcome [1] | outcome [2] | outcome [3] | outcome [4] | outcome [5] | outcome [6] | outcome [7] | outcome [8] | outcome [9] | outcome [10] | Potency [11] | outcome [12] | outcome [13] | outcome [14] | outcome [15] | outcome [16]

CC(=O)Nc1ccc(C(=O)O)cc1
inactive: outcome [1] | outcome [2] | outcome [3] | outcome [4] | outcome [5] | outcome [6] | outcome [7] | outcome [8] | outcome [9] | outcome [10] | Potency [11] | outcome [12] | outcome [13] | outcome [14] | outcome [15]

OCc1ccc(Cl)cc1Cl
inactive: outcome [1] | outcome [2] | outcome [3] | outcome [4] | outcome [5] | outcome [6] | outcome [7] | outcome [8] | outcome [9] | outcome [10] | Potency [11] | outcome [12] | outcome [13] | outcome [14]

N[C@@H](Cc1ccc(O)cc1)C(=O)O
inactive: activity change, negative = inhibition [1] 4.45% [at 9.06 µM] | activity change, negative = inhibition [2] -11% [at 9.06 µM] | outcome [3] | outcome [4] | outcome [5] | activity change, negative = inhibition [6] 1.13% [at 9.2 µM] | activity change, negative = cytotoxic [7] 18.1% [at 9.17 µM] | activity change, negative = cytotoxic [8] 6.24% [at 9.22 µM] | activity change, negative = cytotoxic [9] 12% [at 9.22 µM] | activity change, negative = cytotoxic [10] 2.23% [at 9.22 µM] | activity change, negative = cytotoxic [11] 11% [at 9.22 µM] | activity change, negative = cytotoxic [12] 20.6% [at 11.5 µM] | activity change, negative = cytotoxic [13] 15% [at 9.22 µM] | activity change, negative = cytotoxic [14] 16.3% [at 9.22 µM] | activity change, negative = cytotoxic [15] 14.8% [at 9.22 µM]
